High-throughput results from PubChem.
Nrf2 inh = Nrf2 pathway inhibition. A549 ARE-Fluc reporter, luciferase luminescence, 18-24 h. Potency, µM (top dose mostly 46 µM), inactives show top-dose activity change, negative = inhibition, hits mostly inhibitors. 2.1% of 360,000 active. AID 504444; note: % is set by controls: 0 for no effect and ±100 for the full control effect; nearly all actives have a fitted effect of over 60% in size
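A549 ARE_Fluc cells, 5000/well, 5% FBS OPTI-MEM; compounds in dose-response, 18-24 h at 37 °C/5% CO2; CellTiter-Fluor viability read (Ex 405/Em 525), then BugLite luciferase luminescence = Nrf2 activity.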
Nrf2 activator = activates Nrf2 signaling. AREc32 ARE-luciferase reporter (MCF7-derived line), luminescence, 24 h. Potency, µM (series often up to 46.1 µM), without a hit: at the top dose activation, most hits filed as activators. 0.31% of 410,000 active; note: % of control where 0% means no effect; nearly all actives have a fitted effect of over 65% in size
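AREc32 cells carrying an ARE-driven firefly luciferase reporter were seeded at 1000 cells/well in OPTI-MEM with 5% FBS, then exposed to compound for 24 hr at 37 deg C. Luminescence was read with Steady-Glo after 30 min at RT.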
ELG1 repair inh = blocks ELG1-dependent DNA repair in HEK293T cells | HEK293T ELG1-luciferase reporter, luminescence, 16 h; DNA damage induced by 5-fluorouridine | Potency, µM (highest dose often 46.1 µM), without a hit: at the top dose activity change, negative = inhibition, actives largely listed as inhibitors | 2.3% of 330,000 active; note: % is set by controls: 0 for no effect and ±100 for the full control effect; nearly all actives have a fitted effect of over 55% in size
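Quantitative HTS, concentration-response format. 2,000 cells/well co-treated with 5-fluorouridine and compound, 16 hr in 5% CO2 at 37 °C; ONE-Glo luminescence read after 30 min.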
A549 viability = kills or reduces viability of A549 cells in Nrf2 counter-screen. A549 ARE-Fluc cells, CellTiter-Fluor viability, 18-24 h. Potency, µM (doses to about 46 µM), inactives show at the highest dose activity change, negative = cytotoxicity, hits mostly inhibitors. 0.16% of 390,000 active; note: % is set by controls: 0 for no effect and ±100 for the full control effect
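A549 ARE_Fluc cells in 5% FBS OPTI-MEM were exposed to compounds in concentration-response for 18-24 h at 37 deg C. Viability was read by CellTiter-Fluor fluorescence (Ex 405/Em 525) after 30 min, before the luciferase read.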
* marks the source's active call; other numbers are inactive results; ? = inconclusive; nt = not tested or not shown; [ ] = dose if it differs, or a comment. In the library only some 3.7% were active in any assay of this set; here they are far more common. Calls come from the whole dose curve; as a rule, active = well fitted curve in the direction sought with a large enough effect; inconclusive = small, poorly fitted or top-dose-only effect, or another doubt; inactive = no such curve, though single readings can be large; an effect the other way counts as inactive or inconclusive. Potency is the fitted concentration of half-maximal effect.

SMILES	Nrf2 inh	Nrf2 activator	ELG1 repair inh	A549 viability
CCOC(=O)c1ccc2c(c1)nc(C1CCN(S(=O)(=O)c3cccs3)CC1)n2CC	26µM*	2%	?	?
C=CC[C@@H](CC(=O)N(CCO)Cc1ccccc1)C(=O)N[C@H](COC(=O)[C@@H](CC=C)Cc1ccc(F)cc1)Cc1c[nH]c2ccccc12	?	-2%	21µM*	?
COCC(=O)N(CCc1ccc(OC)cc1)Cc1nc2ccccc2c(=O)[nH]1	-4%	0%	-3%	-8%
COc1ccc(NC(=O)Nc2ccc(F)c(F)c2)c(OC)c1	-9%	2%	8%	0%
Cc1cccc(Nc2c3c(nc4ccccc24)CCC3)c1	-15%	4%	21µM*	3%
CCN(CC)S(=O)(=O)c1cc(NC(=O)C2CC(=O)N(Cc3ccccc3)C2)ccc1Cl (stereo not given)	18µM*	0%	?	-11%
CCCOc1ccc(C2C(C(=O)c3cc4ccccc4o3)=C(O)C(=O)N2c2cc(C)on2)cc1 (stereo not given)	?	0%	10%	21µM*
CC1(C)Cc2c(cnn2-c2ccccc2)-c2c1c1ccccc1n2CC(O)CCl (stereo not given)	?	3%	26µM*	-13%
NNC(=O)c1ccc(CSc2cccc3cccnc23)cc1	5%	3%	-1%	12%
CCNc1ccc(Br)cc(C(=O)/C=C/c2ccc(Cl)cc2Cl)c1=O	26µM*	?	?	?
CCC(COC)Oc1cc(NCc2ccccc2)c2ncn(C(C)C)c2c1 (stereo not given)	18µM*	-5%	18µM*	?
O=C(CN1CCN(Cc2ccccc2)CC1)N/N=C\C=C/c1ccco1	?	6.3µM*	?	-5%
COc1ccc(NC(=O)CNc2cccc(C#N)c2)cc1Cl	?	0%	11%	0%
CCCCS(=O)(=O)/C=C\C=C/S(=O)(=O)CCCC	nt	-3%	8.2µM*	?
O=C1c2oc3ccccc3c(=O)c2C(c2ccccc2)N1Cc1ccc2c(c1)OCO2 (stereo not given)	nt	1%	nt	-2%
Clc1nc(NC2CCCCC2)c2cn[nH]c2n1	-24%	2%	nt	-4%
N#C/C(=N\Nc1ccc(S(=O)(=O)N2CCc3ccccc32)cc1)C(N)=S	?	3%	6.5µM*	?
CCOC(=O)[C@]12CCC=C1N(CCC1=CCCCC1)C(=O)[C@H](CC(=O)NCc1cccc3ccccc13)C2	nt	11%	nt	nt
Cc1c(/C=N/NC(=O)c2cccnc2)c2ccccn2c1C(=O)c1ccc(F)cc1	nt	nt	18µM*	nt
CCOC(=O)c1ccc(NC(=O)CSc2nnc(-c3ccncc3)n2-c2ccccc2)cc1	nt	-1%	nt	-3%
CC(C)Cn1cc(NC(=O)N2CCN(c3ccccc3F)CC2)c2ccccc2c1=O	?	-1%	nt	-5%
CSc1nc(C)c2cc(C)oc2n1	nt	0%	8%	-13%
CC(C)Cc1nn2cc(-c3cccc(Br)c3)nc2s1	?	0%	nt	1%
Cc1csc2c(N3CCN(C(=O)c4ccc(C(C)(C)C)cc4)CC3)ncnc12	-23%	7%	15µM*	-2%
Cc1c(N=Nc2c(-c3ccc([N+](=O)[O-])cc3)[nH]n(C(N)=S)c2=O)cccc1[N+](=O)[O-]	18µM*	3%	2.1µM*	?
SMILES	Nrf2 inh	Nrf2 activator	ELG1 repair inh	A549 viability
Cc1c(C(=O)NCc2cccnc2)oc2ccc(S(=O)(=O)N3CC(C)CC(C)C3)cc12 (stereo not given)	-5%	0%	-6%	0%
Cc1nc2ccccc2n1CC(=O)NC1CCCCCC1	-28%	1%	15µM*	15%
Cc1c(Cl)cccc1NC(CC(=O)c1ccccc1)C(=O)O (stereo not given)	7%	16µM*	?	-3%
CCOC(=O)C1=CCN(S(=O)(=O)c2ccccc2C)C1c1ccc(F)cc1 (stereo not given)	nt	3%	nt	nt
N#Cc1ccc(CSc2nnc(-c3cccs3)n2-c2ccccc2)cc1	-29%	-1%	21µM*	-3%
COc1ccc(NC(=O)c2oc3ccc(S(=O)(=O)N4CCCCC4)cc3c2C)cc1	nt	4%	nt	-7%
Cc1csc2c(N3CCN(C(=O)NC(C)(C)C)CC3)ncnc12	18µM*	-1%	?	-16%
O=C(Nc1cnc2sccn2c1=O)c1ccccc1Cl	3%	11µM*	?	10%
Cn1c(=O)c2c(nc(CN3CCc4ccccc4C3)n2Cc2ccccc2)n(C)c1=O	?	4%	16µM*	-15%
CC(=O)c1ccc(N2CCN(C(=O)C3CCCN(S(=O)(=O)c4ccc(Br)s4)C3)CC2)cc1 (stereo not given)	16µM*	3%	nt	-8%
Cc1nn(-c2ccccc2)c(C)c1NC(=O)COC(=O)/C=C/c1ccccc1	17%	-1%	4%	0%
COc1ccc2c(C)c(CCC(=O)NCc3ccc(Cl)cc3)c(=O)oc2c1C	-22%	1%	nt	0%
CCNC(=O)Nc1cc(S(=O)(=O)Nc2ccc(OC)cc2)ccc1N1CCOCC1	4.1µM*	1%	15%	-15%
CCCCC(CC)CNC(=O)CN(C)S(=O)(=O)c1ccc2c(c1)c(=O)n(C)c(=O)n2C (stereo not given)	-16%	0%	nt	-4%
COc1ccc(Cl)cc1N(CC(=O)NCc1ccccn1)S(=O)(=O)c1ccc(C)cc1	nt	0%	nt	nt
CNC(=O)c1ccc(CN(C)C(=O)/C=C/c2ccc(S(=O)(=O)N3CCCCCC3)cc2)cc1	nt	0%	nt	nt
COc1ccc2oc(=O)c(-c3csc(-c4ccc(Br)cc4)n3)cc2c1	nt	0%	nt	0%
COc1ccc(/C=C2\CCc3ccccc3C2=O)cc1Cn1cccn1	2.3µM*	17%	-3%	-17%
C[C@H](NC(=O)c1nc[nH]c1C(=O)NCCCCCNC(=O)OC(C)(C)C)C(=O)OC(C)(C)C	?	5%	5.2µM*	-9%
COc1ccc(CC(=O)Nc2cccc(-c3nnc(-c4cccc(C)c4)o3)c2)cc1OC	?	0%	2.9µM*	-11%
Cc1cc2nc(CCN3CCOCC3)n(S(=O)(=O)c3ccc(C(C)(C)C)cc3)c2cc1C	-13%	0%	21µM*	-7%
O=c1[nH]c2cc3c(cc2cc1CN(Cc1cccnc1)C(=S)NCc1ccco1)OCCO3	?	3%	9.2µM*	-3%
O=c1nc(SCc2cccc(C(F)(F)F)c2)nc2ccccn12	-5%	5%	16%	2%
O=C(C1CCN(S(=O)(=O)c2cccc3cccnc23)CC1)N1CCn2c1nc1ccccc12	?	0%	23µM*	-1%
CCc1cccc(CC)c1NC(=O)C1CCN(C(=O)c2ccco2)CC1	0%	0%	-5%	0%
CSc1ccc(/C=C(\NC(=O)c2ccc(C)cc2)C(=O)NN)cc1	1%	0%	18µM*	13%
COc1cc2ccccc2nn1	4%	0%	3%	?
